Source: PubChem (several laboratories)
Rows were chosen to be rich in hits. Some 1.4% of all compounds tested hit in one or more screens of this group.
GLD-1 RNA inh: GLD-1/TGE RNA complex disruptors, primary screen, biochemical, fluorescence polarization | inhibition, % at 5.96 µM | purified GLD-1 + fluorescein TGE RNA | hit rate 0.44% among 320,000 | Female germline-specific tumor suppressor gld-1 (Caenorhabditis elegans), Q17339;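 active means percent inhibition above a per-plate cutoff, the plate mean of test compounds plus 3 SD, cut at about 30% in these data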
Bcl-xL primary: inhibitors of human Bcl-xL, primary screen, biochemical, fluorescence polarization, HTS; Bcl-2-like protein 1 (Homo sapiens), Q07817; GST-Bcl-xL / FITC-Bim BH3 peptide fluorescence polarization; inhibition, % at 10.9 µM; hit rate 0.7% among 320,000;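 active means inhibition above the mean of all tested compounds plus 3 SD, cutoff set per campaign, cut at about 30% in these data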;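 further: inhibitors lower millipolarization by displacing the labeled peptide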
Target sequence (Q07817 whole entry, looked up): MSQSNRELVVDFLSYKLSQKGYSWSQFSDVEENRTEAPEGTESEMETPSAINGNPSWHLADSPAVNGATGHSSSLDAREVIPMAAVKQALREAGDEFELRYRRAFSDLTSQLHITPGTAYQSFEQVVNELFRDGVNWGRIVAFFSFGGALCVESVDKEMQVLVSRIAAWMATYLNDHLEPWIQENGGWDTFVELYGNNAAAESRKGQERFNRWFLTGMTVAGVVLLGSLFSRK
MEX-5 binding: MEX-5 zinc finger RNA-binding disruptors – biochemical, C. elegans, fluorescence polarization, MLPCN library, primary screen; activity score (negative = inhibition of binding), % at 10 µM; MEX-5/FITC-TCR2 RNA binding; stronger effect = lower value; Zinc finger protein mex-5 (Caenorhabditis elegans), Q9XUB2; hit rate 0.38% among 300,000;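 active means inhibition past about -25% in most replicates, and total fluorescence under double the plate's negative control median, limit read from the data; inconclusive means replicates evenly split on the limit, or fluorescence at least double controls; inactive means too little inhibition in most replicates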
MCL1-BIM inh: inhibitors of MCL1 binding to BIM-BH3, primary screen, biochemical, fluorescence polarization; GST-MCL1 / FITC-Bim-BH3 fluorescence polarization; inhibition, % at 10.9 µM; hit rate 0.68% among 320,000;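 active means inhibition above the mean inhibition of all tested compounds plus 3 SD, set per campaign, cut at about 40% in these data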;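 further: higher means more loss of mP so more displacement of Bim peptide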
eLon inh: inhibitors of E. coli Lon protease, primary screen, biochemical, fluorescence polarization | P0A9M0 | purified E. coli Lon protease | inhibition, % at 7.94 µM | hit rate 0.42% among 360,000 | AID 602123, 2011; in the data active means inhibition above about 13%, passing the limit was not always enough
E coli Lon conf: E. coli Lon protease inhibitor retest, confirmation, biochemical, fluorescence polarization; shares compounds with eLon inh; purified E. coli Lon; inhibition, % at 7.94 µM; hit rate 31% among 1,400; in the data active means inhibition above about 16%
Numbers stand for hits; . = inactive; ? = inconclusive; / = no result shown.

SMILES | GLD-1 RNA inh | Bcl-xL primary | MEX-5 binding | MCL1-BIM inh | eLon inh | E coli Lon conf
CCN(CC(=O)NCc1cccs1)S(=O)(=O)c1ccc(F)cc1 | . | . | . | . | . | /
COc1ccc(CN(C)S(=O)(=O)c2nnc(NC(=O)c3cccc(F)c3)s2)cc1OC | . | . | . | . | . | /
NS(=O)(=O)c1ccc(N/N=C/c2ccc(O)c(O)c2O)c([N+](=O)[O-])c1 | / | / | / | / | 21 | 38
CCOC(=O)c1c(C)oc2c1c(C=NCCO)c(O)c1ccccc12 | / | / | . | / | 25 | 20
Cc1ccc(/C=C2/SC(=O)NC2=S)o1 | / | / | / | / | 89 | 107
Cc1ccc(SCc2cc(=O)n3ccsc3n2)c(C)c1 | . | . | . | . | / | /
CCCCNc1ccc2c3c(cccc13)C(=O)N(CCCC)C2=O | / | / | ? | / | 135 | .
CSc1ccccc1-c1nnc(-c2ccc(Cl)cc2Cl)o1 | . | . | . | . | . | /
O=C(NC1CCCc2ccccc21)c1ccccc1OC(F)F (configuration not stated) | . | . | . | . | . | /
Cc1cccc(NC(=O)NCc2ccc3c(c2)cc(C)n3C)c1 | . | . | . | . | 30 | .
COc1cc(NC(C)CCCNC(C)C)c2ncccc2c1OC (configuration not stated) | / | / | / | / | 30 | .
CC(=O)Nc1ccc(S(=O)(=O)NCc2ccc3[nH]c(C)cc3c2)cc1 | . | . | . | . | 19 | .
c1cc2ccc3ccc(CN4CCOCC4)c4ccc(c1)c2c34 | . | . | . | . | 17 | .
CCN1CC=C2C(C#N)=C(N)C(C#N)(C#N)C(c3cc(Cl)ccc3Cl)C2C1 (configuration not stated) | 104 | 122 | ? | 150 | 28 | .
c1coc(-c2cc(C3CCNCC3)[nH]n2)c1 | . | . | . | . | . | /
CCN(c1ccc(OC)cc1)S(=O)(=O)N1CCCC(C(=O)NCc2cccc(C)c2)C1 (configuration not stated) | . | . | . | . | . | /
CC(=O)N1CCc2[nH]c3ccc(C)cc3c2C1 | . | . | . | . | . | /
Fc1ccc(Nc2cccc3nccnc23)cc1 | . | . | . | . | . | /
Cc1ccc(S(=O)(=O)CC#CCOC(=O)c2ccc([N+](=O)[O-])cc2)cc1 | . | . | . | . | / | /
O=C(COC(=O)c1cc(-c2ccco2)nc2ccccc12)NCc1ccccc1 | . | . | . | . | . | /
Cc1cc2cc(CNC(=S)Nc3ccc(OC(F)(F)F)cc3)ccc2n1C | . | . | . | . | 19 | 19
CCC(C)(C)NC(=O)CN(C(=O)CCC(=O)Nc1ccccn1)c1ccc2c(c1)OCO2 | . | . | . | . | . | /
O=C1c2ccccc2S(=O)(=O)N1CC(O)Cn1ccc2ccccc21 (configuration not stated) | . | . | . | . | 112 | 45
Cc1ccc(CNc2ccc(O)cc2)cc1 | / | / | . | / | 20 | .
COc1ccc(/C=N/Nc2cc(C)nc3c(C)cccc23)cc1 | . | . | . | . | . | /
CN(C)c1ccc(CC(=O)c2nc3ccccc3s2)cc1 | . | . | . | . | . | /
O=C(COc1ccc(F)cc1Cl)Nc1ccc(N2CCOCC2)cc1N1CCOCC1 | . | . | . | . | 16 | .
N#CC1=C(N)C(C#N)(C#N)[C@H](c2ccncc2)[C@H]2CN(C(=O)OCc3ccccc3)CC=C12 | . | . | . | . | . | /
O=C(NCC1CCCN1S(=O)(=O)c1cccs1)C(=O)Nc1ccccc1Cl (configuration not stated) | . | . | . | . | 22 | .
CCOC(=O)C1C(c2ccc(C(=O)O)cc2)NC(=O)NC1(O)C(F)(F)F (configuration not stated) | . | . | . | . | . | /
